Records with an inconclusive call do not appear. Activity calls are given as the source filed them. Calls follow the shape of the dose curve; as a rule, active = well fitted cell-killing curve with a large enough effect; inconclusive = small, poorly fitted or top-dose-only effect, or effect the other way; inactive = no such curve, though single readings can be large or run the other way.
Potency is read from the fitted curve at half-maximal effect.

The test in a line: Quantitative High-Throughput drug screen in 47 multiple myeloma cell lines against the NCATS MIPE library collection: OCIMY1_PLB cell viability assay (AID 1918979). Also: nearly all actives have a fitted effect of over 35% in size. The settings on record: OCI-MY1 myeloma viability, CellTiter-Glo ATP, 48 h; series mostly up to 45.8 µM. The text has this: PI: Beverly A. Mock Ph.D.
Laboratory of Cancer Biology and Genetics,
Center for Cancer Research, National Cancer Institute,
National Institute of Health, Bethesda, Maryland
Drug resistance and disease progression are common in multiple myeloma (MM) patients, underscoring the need for new therapeutic combinations. […] We hypothesized that effective combinations would reduce MYC expression and enhance p16 activity. […] These preclinical data identify potentially useful drug combinations for evaluation in drug-resistant MM and reveal potential mechanisms of combined drug sensitivity.
Described herein is the primary MIPE qHTS used to cherrypick compounds. Validated compounds were then further tested for potential synergistic activiy.
[1] Peat TJ, Gaikwad SM, Dubois W, Gyabaah-Kessie N, Zhang S, Gorjifard S, Phyo Z, Andres M, Hughitt VK, Simpson RM, Miller MA, Girvin AT, Taylor A, Williams D, D'Antonio N, Zhang Y, Rajagopalan A, Flietner E, Wilson K, Zhang X, Shinn P, Klumpp-Thomas C, McKnight C, Itkin Z, Chen L, Kazandijian D, Zhang J, Michalowski AM, Simmons JK, Keats J, Thomas CJ, Mock BA. Drug combinations identified by high-throughput screening promote cell cycle transition and upregulate Smad pathways in myeloma. Cancer Lett. 2023 Aug 1;568:216284. doi: 10.1016/j.canlet.2023.216284. Epub 2023 Jun 24. PMID: 37356470; PMCID: PMC10408729.
SEQUENCE No. (e.g., 1, 2, 3, etc.); […] (e.g., Cells, Incubation, Reagent, etc.); VALUE and DESCRIPTION.
1; Cells; 5 uL; white, solid bottom 1536-well Greiner assay plate.
2; Compounds; 23 nL; Kalypsis pin tool (Wako USA) equipped with a 1536-well pin head to transfer to the assay plates.
3; Incubation; 48 hours; 37C incubation.
4; Reagent;5uL; CellTiter Glo (Promega).
5; Detector; 425V; Luminescence; Viewlux PerkinElmer.
NOTES (numbers refer to Sequence numbers above)
1. The cell-based screening methods employed in this study were like those previously published. Briefly, the corresponding myeloma cell lines were screened in 1,536-well plates with 500 cells, 5-uL per well for inhibition of cell viability (assessed by measuring ATP levels with CellTiterGlo).
2. NCATS MIPE 4.0 library of approved and investigational drugs were added using the Kalypsis pin tool. Wells treated with DMSO only for 100% viability and media only for 0% viability were used as controls.
3. The assay plates were covered and incubated for 48 hours in a 37C, 5% CO2 incubator with controlled humidity.
4. After 48 hours, CellTilter-GloTM luminescent substrate mix (Promega) reagent was added to the assay plate and plates we incubated for 5 min at room temperature.
5. Signal was measured as median relative luminescence units on a ViewLux (PerkinElmer) multiplate reader.
[1] Heske CM, Davis MI, Baumgart JT, Wilson K, Gormally MV, Chen L, Zhang X, Ceribelli M, Duveau DY, Guha R, Ferrer M, Arnaldez FI, Ji J, Tran HL, Zhang Y, Mendoza A, Helman LJ, Thomas CJ. Matrix Screen Identifies Synergistic Combination of PARP Inhibitors and Nicotinamide Phosphoribosyltransferase (NAMPT) Inhibitors in Ewing Sarcoma. Clin Cancer Res. 2017 Dec 1;23(23):7301-7311. doi: 10.1158/1078-0432.CCR-17-1121. Epub 2017 Sep 12. PMID: 28899971; PMCID: PMC6636827.
For `Cc1cc(C(=O)N2CCN(c3cccc(Cl)c3)CC2)n(-c2ccccc2)n1`, the Potency was 3.72 µM (active).

Turning to `CC[C@@H]1C(=O)N(C)c2cnc(Nc3ccc(C(=O)NC4CCC(N5CCN(CC6CC6)CC5)CC4)cc3OC)nc2N1C(C)C` (stereo not given in full), the Potency is 0.264 µM (active).

In the case of `O=C(c1ccc(Nc2nccc(-c3cc4ccccc4s3)n2)cc1)N1CCC(N2CCCC2)CC1`, the Potency is 20.9 µM (active).

For `CN1CCN(Cc2ccc(NC(=O)Nc3ccc(Oc4cc(NC(=O)C5CC5)ncn4)cc3)cc2C(F)(F)F)CC1`, the Potency is 1.18 µM (active).

As for `O=C(Nc1nc2cccc(-c3ccc(CN4CCS(=O)(=O)CC4)cc3)n2n1)C1CC1`, the Potency is 23.5 µM (active).

`C#Cc1cccc(Nc2ncnc3cc(OC)c(OCCCCCCC(=O)NO)cc23)c1`: the Potency was 1.05 µM (active).

As for `COc1ccc(F)c(F)c1C(=O)c1cnc(NC2CCN(S(C)(=O)=O)CC2)nc1N`, the Potency was 3.72 µM (active).

As for `CC(C)(C)c1cc(C(C)(C)C)c(NC(=O)c2c[nH]c3ccccc3c2=O)cc1O`, the Potency entry was “inactive”.

As to `Nc1ccccc1NC(=O)c1ccc(CNC(=O)OCc2cccnc2)cc1`, the Potency was 4.69 µM (active).

Consider `Cc1[nH]nc2ccc(-c3cncc(OC[C@@H](N)Cc4ccccc4)c3)cc12`, for which the Potency was 6.62 µM (active).

`CC(C)c1ccccc1Cc1cc(C(=O)Nc2ccc(S(=O)(=O)c3ccccc3C(C)(C)C)cc2)c(O)c(O)c1O`: the Potency was 23.5 µM (active).

Regarding `CCN1CCN(CC(=O)Nc2ccc(-c3cccc4c(=O)cc(N5CCOCC5)oc34)c3sc4ccccc4c23)CC1`, the Potency was 5.9 µM (active).

As to `CN1CCN(c2cc(C(=O)Nc3ccc4c(c3)-c3c(c(C(N)=O)nn3-c3ccc(F)cc3)CC4)c(Cl)cn2)CC1`, the Potency was 26.4 µM (active).

On to `O=C(O)C1(Cc2cccc(Nc3nccs3)n2)CCC(Oc2cccc(Cl)c2F)CC1` (stereo not given), for which the Potency result was “inactive”.

With `O=C(C=Cc1c(C(=O)O)[nH]c2cc(Cl)cc(Cl)c12)Nc1ccccc1`, the Potency result is “inactive”.

As to `CC1(C)O[C@@H]2C[C@@H]3[C@H]4C[C@@H](F)C5=CC(=O)C=C[C@]5(C)[C@@]4(F)[C@@H](O)C[C@]3(C)[C@]2(C(=O)CO)O1`, the Potency entry was “inactive”.

In the case of `O=C(C=Cc1cccc(S(=O)(=O)Nc2ccccc2)c1)NO`, the Potency was 6.79 µM (active).

Consider `Cc1c(Cn2c(C)nc3c(C(=O)O)cc(N4CCOCC4)cc32)cccc1C(F)(F)F`, for which the Potency entry is “inactive”.

Take `Cc1cnc(Nc2ccc(F)cc2Cl)nc1-c1c[nH]c(C(=O)N[C@H](CO)c2cccc(Cl)c2)c1`: the Potency was 26.4 µM (active).

In the case of `C=CC(=O)Nc1cccc(Oc2nc(Nc3ccc(N4CCN(C)CC4)cc3OC)ncc2Cl)c1`, the Potency was 20.9 µM (active).

Take `Nc1nc(Nc2ccc(S(N)(=O)=O)cc2)nn1C(=O)c1c(F)cccc1F`: the Potency is 13.2 µM (active).

Consider `CC(NCc1ccc2c(c1)nc(NC(=O)c1ccc(-c3cn[nH]c3)s1)n2CC(C)(C)O)C(C)(C)C` (stereo not given), for which the Potency is 1.05 µM (active).

On to `CC[C@@]1(O)C(=O)OCc2c1cc1n(c2=O)Cc2cc3cc(O)ccc3nc2-1`, for which the Potency was 1.66 µM (active).

For the molecule `CC(C)[C@H](C(=O)Nc1ccc(C(=O)NO)cc1)c1ccccc1`, the Potency was 1.18 µM (active).

For `N#CCNC(=O)c1ccc(-c2ccnc(Nc3ccc(N4CCOCC4)cc3)n2)cc1`, the Potency was 23.5 µM (active).

`CNC(=O)c1cc(Oc2ccc(NC(=O)Nc3cc(C(C)(C)C)nn3-c3ccc4ncccc4c3)c(F)c2)ccn1`: the Potency is 16.6 µM (active).

As for `Cc1cn(-c2cc(NC(=O)c3ccc(C)c(Nc4nccc(-c5cccnc5)n4)c3)cc(C(F)(F)F)c2)cn1`, the Potency was 26.4 µM (active).

Consider `Cc1nc2cnc3ccc(C#Cc4cccnc4)cc3c2n1-c1ccc(C(C)(C)C#N)cc1`, for which the Potency is 1.48 µM (active).

For the molecule `CN(C)Cc1c(C(=O)NCCOc2ccc(C(=O)NO)cc2)oc2ccccc12`, the Potency was 1.66 µM (active).

As for `Cc1ccc(C(=O)Nc2ccc(CN3CCN(C)CC3)c(C(F)(F)F)c2)cc1C#Cc1cnc2cccnn12`, the Potency is 14.8 µM (active).

In the case of `Cn1c2cc(S(C)=O)sc2c2cnn(Cc3cccc(N)c3)c(=O)c21` (stereo not given), the Potency result is “inactive”.

In the case of `COc1cc2c(Oc3ccc(-c4cnc(Nc5ccc(F)cc5)n(C)c4=O)cc3F)ccnc2cc1OCCCN1CCOCC1`, the Potency was 11.8 µM (active).

In the case of `CC=C1NC(=O)[C@H]2CSSCCC=C[C@H](CC(=O)N[C@H](C(C)C)C(=O)N2)OC(=O)[C@H](C(C)C)NC1=O`, the Potency is 0.118 µM (active).

Consider `Cc1cc(CN2CCN(c3c(Br)cnc4nc(-c5ccc(N6CCN(C)CC6)cc5)[nH]c34)CC2)no1`, for which the Potency was 14.8 µM (active).

On to `C=CC(=O)Nc1cc2c(Nc3ccc(F)c(Cl)c3)ncnc2cc1OCCCN1CCOCC1`, for which the Potency was 23.5 µM (active).

Take `COc1cc2c(Oc3ccc4[nH]c(C)cc4c3F)ncnc2cc1OCCCN1CCCC1`: the Potency is 26.4 µM (active).

Consider `Cc1ccc(CN2CCNCC2)cc1NC(=O)CNc1ccc(F)c(F)c1`, for which the Potency result is “inactive”.

For `O=C(O)c1ccc2c(c1)nc(Nc1cccc(Cl)c1)c1ccncc12`, the Potency is 18.7 µM (active).

For `CN1CCN(c2ccc3nc(-c4c(N)c5c(F)cccc5[nH]c4=O)[nH]c3c2)CC1`, the Potency is 18.7 µM (active).

With `C=C1C(=CC=C2CCC[C@]3(C)[C@@H]([C@H](C)C=C[C@H](C)C(C)C)CC[C@@H]23)C[C@@H](O)C[C@@H]1O`, the Potency is 18.7 µM (active).

Values taken from PubChem BioAssay (NCATS).
